# Columns and labels:
# [1] = biological target: Sphingosine kinase 1 (Homo sapiens) (UniProt Q9NYA1); settings: at 1 µM;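 note: mean SPHK1 inhibition value reported from the GSK PKIS kinase panel screen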
# [2] = biological target: T1, Sphingosine kinase 2 (Homo sapiens) (UniProt Q9NRA0); settings: at 0.1 µM
# T1 sequence (whole entry): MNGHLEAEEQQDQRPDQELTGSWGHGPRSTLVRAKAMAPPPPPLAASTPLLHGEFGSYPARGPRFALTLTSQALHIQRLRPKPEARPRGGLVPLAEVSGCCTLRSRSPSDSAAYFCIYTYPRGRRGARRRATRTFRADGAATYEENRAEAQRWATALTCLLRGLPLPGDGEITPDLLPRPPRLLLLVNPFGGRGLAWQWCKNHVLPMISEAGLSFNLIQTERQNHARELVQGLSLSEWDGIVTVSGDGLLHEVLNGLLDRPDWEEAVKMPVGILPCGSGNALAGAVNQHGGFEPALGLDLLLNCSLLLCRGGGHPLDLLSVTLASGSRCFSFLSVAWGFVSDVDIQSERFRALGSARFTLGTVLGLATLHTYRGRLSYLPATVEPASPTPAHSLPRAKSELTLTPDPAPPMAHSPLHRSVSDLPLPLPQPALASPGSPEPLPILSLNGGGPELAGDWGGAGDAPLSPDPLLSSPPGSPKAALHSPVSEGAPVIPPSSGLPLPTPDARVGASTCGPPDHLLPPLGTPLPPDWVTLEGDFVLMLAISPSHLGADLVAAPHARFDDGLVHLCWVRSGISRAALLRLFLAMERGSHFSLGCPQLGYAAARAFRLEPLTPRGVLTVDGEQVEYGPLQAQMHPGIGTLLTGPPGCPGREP
# [3] = biological target: T1, Sphingosine kinase 2 (Homo sapiens); settings: at 1 µM
# [4] = biological target: Casein kinase II subunit alpha (Homo sapiens) (UniProt P68400); settings: at 0.1 µM
# [5] = biological target: Casein kinase II subunit alpha (Homo sapiens) (UniProt P68400); settings: at 1 µM
# [6] = biological target: T2, Inhibitor of nuclear factor kappa-B kinase subunit alpha (Homo sapiens) (UniProt O15111); settings: at 0.1 µM
# T2 sequence (whole entry): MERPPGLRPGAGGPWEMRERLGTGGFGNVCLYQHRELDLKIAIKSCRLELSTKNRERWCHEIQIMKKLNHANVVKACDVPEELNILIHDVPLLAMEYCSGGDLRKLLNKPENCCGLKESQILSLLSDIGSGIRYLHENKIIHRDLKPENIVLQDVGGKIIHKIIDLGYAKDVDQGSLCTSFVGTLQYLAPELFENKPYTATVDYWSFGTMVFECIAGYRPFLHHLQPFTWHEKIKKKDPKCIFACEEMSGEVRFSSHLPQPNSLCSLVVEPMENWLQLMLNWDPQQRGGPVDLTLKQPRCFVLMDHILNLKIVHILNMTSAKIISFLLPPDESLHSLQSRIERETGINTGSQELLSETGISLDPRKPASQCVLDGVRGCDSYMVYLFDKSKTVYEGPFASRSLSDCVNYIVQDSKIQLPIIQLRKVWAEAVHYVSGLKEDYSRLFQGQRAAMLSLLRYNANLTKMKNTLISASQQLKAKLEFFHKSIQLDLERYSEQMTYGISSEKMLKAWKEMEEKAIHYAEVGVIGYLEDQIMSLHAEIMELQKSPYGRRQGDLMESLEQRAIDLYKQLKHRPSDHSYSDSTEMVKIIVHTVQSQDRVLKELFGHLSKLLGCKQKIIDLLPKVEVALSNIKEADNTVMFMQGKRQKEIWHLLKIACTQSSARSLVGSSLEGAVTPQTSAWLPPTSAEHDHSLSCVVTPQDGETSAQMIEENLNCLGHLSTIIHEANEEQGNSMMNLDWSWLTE
# [7] = biological target: T3, Inhibitor of nuclear factor kappa-B kinase subunit beta (Homo sapiens) (UniProt O14920); settings: at 0.1 µM
# T3 sequence (whole entry): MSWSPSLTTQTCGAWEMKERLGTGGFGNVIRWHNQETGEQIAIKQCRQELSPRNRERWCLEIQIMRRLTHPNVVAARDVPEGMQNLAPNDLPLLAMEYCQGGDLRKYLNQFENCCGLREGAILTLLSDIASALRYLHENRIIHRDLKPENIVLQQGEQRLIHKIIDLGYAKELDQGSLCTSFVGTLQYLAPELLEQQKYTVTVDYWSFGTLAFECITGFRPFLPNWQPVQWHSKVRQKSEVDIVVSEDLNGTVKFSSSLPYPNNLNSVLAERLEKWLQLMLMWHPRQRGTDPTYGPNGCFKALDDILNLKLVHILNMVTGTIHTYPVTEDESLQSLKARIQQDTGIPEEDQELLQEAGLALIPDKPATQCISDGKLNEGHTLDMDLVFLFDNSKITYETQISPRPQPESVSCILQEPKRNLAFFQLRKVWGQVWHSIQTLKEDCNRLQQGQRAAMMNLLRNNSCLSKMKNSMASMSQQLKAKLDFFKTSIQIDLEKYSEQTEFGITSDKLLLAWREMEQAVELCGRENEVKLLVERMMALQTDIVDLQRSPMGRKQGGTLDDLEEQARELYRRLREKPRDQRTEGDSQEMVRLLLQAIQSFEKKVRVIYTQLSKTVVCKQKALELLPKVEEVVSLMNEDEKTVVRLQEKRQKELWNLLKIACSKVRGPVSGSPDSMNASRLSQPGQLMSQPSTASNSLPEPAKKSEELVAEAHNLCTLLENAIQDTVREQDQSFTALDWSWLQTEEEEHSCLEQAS
# [8] = biological target: T3, Inhibitor of nuclear factor kappa-B kinase subunit beta (Homo sapiens); settings: at 1 µM
# [9] = biological target: T4, Inhibitor of nuclear factor kappa-B kinase subunit epsilon (Homo sapiens) (UniProt Q14164); settings: at 0.1 µM
# T4 sequence (whole entry): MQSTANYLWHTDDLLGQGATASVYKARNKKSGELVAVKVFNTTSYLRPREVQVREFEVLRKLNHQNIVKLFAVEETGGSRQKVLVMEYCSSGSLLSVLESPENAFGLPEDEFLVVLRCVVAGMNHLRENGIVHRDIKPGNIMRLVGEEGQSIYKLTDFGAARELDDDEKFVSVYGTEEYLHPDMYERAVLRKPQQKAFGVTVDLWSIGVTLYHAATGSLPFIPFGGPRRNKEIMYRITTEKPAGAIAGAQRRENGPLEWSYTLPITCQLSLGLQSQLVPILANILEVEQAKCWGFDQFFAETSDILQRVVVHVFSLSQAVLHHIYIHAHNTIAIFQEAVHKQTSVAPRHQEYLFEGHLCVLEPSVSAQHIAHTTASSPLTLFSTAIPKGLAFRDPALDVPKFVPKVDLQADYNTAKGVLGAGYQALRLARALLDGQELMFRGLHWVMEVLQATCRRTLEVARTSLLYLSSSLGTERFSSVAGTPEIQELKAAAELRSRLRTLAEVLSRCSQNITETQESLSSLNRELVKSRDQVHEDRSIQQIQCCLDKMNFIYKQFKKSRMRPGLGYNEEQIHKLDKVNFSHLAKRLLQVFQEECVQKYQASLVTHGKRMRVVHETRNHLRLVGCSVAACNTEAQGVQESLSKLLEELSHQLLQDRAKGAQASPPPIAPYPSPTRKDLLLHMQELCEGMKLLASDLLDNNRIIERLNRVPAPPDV
# [10] = biological target: T4, Inhibitor of nuclear factor kappa-B kinase subunit epsilon (Homo sapiens); settings: at 1 µM
# [11] = biological target: T5, Serine/threonine-protein kinase Nek1 (Homo sapiens) (UniProt Q96PY6); settings: at 0.1 µM
# T5 sequence (whole entry): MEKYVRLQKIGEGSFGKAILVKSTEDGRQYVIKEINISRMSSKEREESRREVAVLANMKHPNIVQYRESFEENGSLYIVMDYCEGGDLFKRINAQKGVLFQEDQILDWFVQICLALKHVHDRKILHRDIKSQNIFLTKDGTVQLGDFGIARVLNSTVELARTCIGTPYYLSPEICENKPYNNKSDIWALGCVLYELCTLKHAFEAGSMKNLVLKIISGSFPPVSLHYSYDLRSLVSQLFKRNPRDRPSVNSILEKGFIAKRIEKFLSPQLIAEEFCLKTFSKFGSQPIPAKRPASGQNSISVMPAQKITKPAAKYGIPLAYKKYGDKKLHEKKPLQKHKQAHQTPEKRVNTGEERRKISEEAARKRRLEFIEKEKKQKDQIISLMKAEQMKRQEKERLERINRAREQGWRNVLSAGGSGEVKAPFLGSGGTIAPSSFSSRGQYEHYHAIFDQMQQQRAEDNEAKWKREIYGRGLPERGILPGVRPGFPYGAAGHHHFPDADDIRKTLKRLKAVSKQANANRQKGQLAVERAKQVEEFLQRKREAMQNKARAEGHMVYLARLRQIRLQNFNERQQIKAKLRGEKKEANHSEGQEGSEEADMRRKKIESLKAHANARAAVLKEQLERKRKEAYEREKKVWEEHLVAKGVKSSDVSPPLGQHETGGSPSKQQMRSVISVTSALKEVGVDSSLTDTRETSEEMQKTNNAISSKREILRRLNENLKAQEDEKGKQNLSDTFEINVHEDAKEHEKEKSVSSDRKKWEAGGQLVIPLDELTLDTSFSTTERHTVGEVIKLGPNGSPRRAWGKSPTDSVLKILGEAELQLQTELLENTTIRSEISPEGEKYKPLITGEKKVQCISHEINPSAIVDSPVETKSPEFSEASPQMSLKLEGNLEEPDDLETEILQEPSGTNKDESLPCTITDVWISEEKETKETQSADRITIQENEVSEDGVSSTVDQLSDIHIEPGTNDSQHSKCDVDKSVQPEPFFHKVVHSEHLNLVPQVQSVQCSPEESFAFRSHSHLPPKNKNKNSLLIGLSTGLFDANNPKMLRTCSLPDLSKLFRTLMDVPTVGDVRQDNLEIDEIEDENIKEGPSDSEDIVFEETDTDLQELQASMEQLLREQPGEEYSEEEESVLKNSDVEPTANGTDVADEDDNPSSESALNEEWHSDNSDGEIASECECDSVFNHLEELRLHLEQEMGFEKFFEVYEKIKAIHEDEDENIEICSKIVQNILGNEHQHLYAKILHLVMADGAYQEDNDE
# [12] = biological target: T5, Serine/threonine-protein kinase Nek1 (Homo sapiens); settings: at 1 µM
# [13] = biological target: T6, Serine/threonine-protein kinase Nek2 (Homo sapiens) (UniProt P51955); settings: at 0.1 µM
# T6 sequence (whole entry): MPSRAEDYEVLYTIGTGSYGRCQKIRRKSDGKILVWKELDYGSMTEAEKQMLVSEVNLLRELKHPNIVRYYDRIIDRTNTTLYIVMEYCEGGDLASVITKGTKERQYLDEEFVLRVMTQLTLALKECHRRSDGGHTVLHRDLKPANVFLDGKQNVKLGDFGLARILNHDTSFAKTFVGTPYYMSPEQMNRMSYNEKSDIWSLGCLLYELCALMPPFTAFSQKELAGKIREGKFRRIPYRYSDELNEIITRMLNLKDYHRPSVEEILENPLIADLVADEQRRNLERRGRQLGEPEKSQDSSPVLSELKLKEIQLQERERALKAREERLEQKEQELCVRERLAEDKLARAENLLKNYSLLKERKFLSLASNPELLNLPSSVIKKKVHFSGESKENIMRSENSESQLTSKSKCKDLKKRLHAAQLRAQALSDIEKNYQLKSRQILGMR
# [14] = biological target: T6, Serine/threonine-protein kinase Nek2 (Homo sapiens); settings: at 1 µM
# [15] = biological target: Serine/threonine-protein kinase Nek6 (Homo sapiens) (UniProt Q9HC98); settings: at 0.1 µM
# [16] = biological target: Serine/threonine-protein kinase Nek6 (Homo sapiens) (UniProt Q9HC98); settings: at 1 µM
# [17] = biological target: Serine/threonine-protein kinase Nek7 (Homo sapiens) (UniProt Q8TDX7); settings: at 0.1 µM
# [18] = biological target: Serine/threonine-protein kinase Nek7 (Homo sapiens) (UniProt Q8TDX7); settings: at 1 µM
# [19] = biological target: T7, Serine/threonine-protein kinase Nek9 (Homo sapiens) (UniProt Q8TD19); settings: at 0.1 µM;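 note: reported value is the mean percent inhibition of NEK9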
# T7 sequence (whole entry): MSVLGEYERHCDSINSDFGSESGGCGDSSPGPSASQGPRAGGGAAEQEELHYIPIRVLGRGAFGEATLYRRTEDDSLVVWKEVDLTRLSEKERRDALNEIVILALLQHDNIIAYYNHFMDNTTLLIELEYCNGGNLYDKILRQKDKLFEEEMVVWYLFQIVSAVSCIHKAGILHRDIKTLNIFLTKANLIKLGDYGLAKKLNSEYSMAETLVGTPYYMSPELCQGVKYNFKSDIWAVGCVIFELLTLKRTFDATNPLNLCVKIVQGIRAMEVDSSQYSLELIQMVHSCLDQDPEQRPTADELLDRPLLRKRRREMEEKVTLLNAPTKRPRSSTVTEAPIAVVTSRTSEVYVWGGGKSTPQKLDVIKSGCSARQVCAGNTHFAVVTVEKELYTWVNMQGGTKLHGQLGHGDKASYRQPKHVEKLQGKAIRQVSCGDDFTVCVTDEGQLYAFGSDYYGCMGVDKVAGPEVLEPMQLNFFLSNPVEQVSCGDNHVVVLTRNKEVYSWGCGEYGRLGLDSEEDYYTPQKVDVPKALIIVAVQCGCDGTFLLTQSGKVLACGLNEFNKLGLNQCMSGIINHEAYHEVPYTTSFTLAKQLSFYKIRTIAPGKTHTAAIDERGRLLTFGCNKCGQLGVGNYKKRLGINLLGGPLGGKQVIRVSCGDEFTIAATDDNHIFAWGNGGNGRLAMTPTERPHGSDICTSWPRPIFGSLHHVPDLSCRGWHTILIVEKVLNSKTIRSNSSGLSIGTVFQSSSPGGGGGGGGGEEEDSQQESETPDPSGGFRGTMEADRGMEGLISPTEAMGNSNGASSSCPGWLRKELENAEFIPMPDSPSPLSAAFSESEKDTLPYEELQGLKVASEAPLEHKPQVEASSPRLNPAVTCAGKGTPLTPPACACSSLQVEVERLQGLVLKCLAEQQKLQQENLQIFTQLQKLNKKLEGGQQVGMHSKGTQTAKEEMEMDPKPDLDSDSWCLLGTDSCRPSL
# [20] = biological target: T2, Inhibitor of nuclear factor kappa-B kinase subunit alpha (Homo sapiens); settings: at 1 µM
# Sequence of Serine/threonine-protein kinase Nek6 (Homo sapiens) (Q9HC98 whole entry): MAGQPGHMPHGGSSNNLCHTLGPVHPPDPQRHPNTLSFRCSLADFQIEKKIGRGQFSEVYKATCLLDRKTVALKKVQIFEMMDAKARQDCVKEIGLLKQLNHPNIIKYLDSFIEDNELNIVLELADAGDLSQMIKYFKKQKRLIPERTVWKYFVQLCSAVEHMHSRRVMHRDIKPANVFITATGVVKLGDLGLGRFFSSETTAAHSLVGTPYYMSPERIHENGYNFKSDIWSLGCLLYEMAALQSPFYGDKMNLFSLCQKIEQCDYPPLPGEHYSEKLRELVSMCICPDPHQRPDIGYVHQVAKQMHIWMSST
# Sequence of Serine/threonine-protein kinase Nek7 (Homo sapiens) (Q8TDX7 whole entry, looked up): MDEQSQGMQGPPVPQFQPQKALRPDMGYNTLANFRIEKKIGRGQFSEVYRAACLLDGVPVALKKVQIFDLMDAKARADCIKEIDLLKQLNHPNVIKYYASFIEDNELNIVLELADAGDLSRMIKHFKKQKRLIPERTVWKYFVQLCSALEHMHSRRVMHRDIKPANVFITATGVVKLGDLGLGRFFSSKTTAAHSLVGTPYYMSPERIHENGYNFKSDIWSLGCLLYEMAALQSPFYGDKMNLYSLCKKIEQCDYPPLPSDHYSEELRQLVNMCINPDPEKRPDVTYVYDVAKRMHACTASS
# Sequence of Casein kinase II subunit alpha (Homo sapiens) (P68400 whole entry, looked up): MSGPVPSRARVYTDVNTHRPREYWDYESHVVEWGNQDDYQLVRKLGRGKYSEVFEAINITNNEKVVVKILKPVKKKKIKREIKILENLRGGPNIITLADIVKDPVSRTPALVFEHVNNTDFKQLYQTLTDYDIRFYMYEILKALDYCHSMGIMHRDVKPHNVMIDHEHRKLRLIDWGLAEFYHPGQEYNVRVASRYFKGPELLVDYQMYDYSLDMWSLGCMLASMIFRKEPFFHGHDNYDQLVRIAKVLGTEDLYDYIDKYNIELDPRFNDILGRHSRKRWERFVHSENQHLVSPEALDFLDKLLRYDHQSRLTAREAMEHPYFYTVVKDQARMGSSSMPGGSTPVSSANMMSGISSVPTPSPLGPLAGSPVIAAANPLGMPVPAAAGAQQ
# Sequence of Sphingosine kinase 1 (Homo sapiens) (Q9NYA1 whole entry): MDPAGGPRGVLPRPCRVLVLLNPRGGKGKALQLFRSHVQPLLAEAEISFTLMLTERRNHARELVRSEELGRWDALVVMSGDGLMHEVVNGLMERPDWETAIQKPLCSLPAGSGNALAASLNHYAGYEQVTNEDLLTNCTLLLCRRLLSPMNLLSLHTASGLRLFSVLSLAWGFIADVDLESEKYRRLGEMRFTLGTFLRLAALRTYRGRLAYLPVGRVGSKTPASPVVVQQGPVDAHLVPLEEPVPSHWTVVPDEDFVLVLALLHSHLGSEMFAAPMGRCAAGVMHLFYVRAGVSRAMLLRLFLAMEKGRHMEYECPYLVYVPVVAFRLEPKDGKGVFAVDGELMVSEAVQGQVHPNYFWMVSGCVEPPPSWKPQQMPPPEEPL
SMILES,inhibition [1],inhibition [2],inhibition [3],inhibition [4],inhibition [5],inhibition [6],inhibition [7],inhibition [8],inhibition [9],inhibition [10],inhibition [11],inhibition [12],inhibition [13],inhibition [14],inhibition [15],inhibition [16],inhibition [17],inhibition [18],inhibition [19],inhibition [20]
CCn1c(-c2nonc2N)nc2ccncc21,-0.31%,-1.06%,0.26%,-4.19%,-5.18%,-7.12%,5.3%,3.24%,3.33%,0.86%,1.01%,0.07%,2.29%,1.09%,2.53%,-2.93%,3.2%,2.01%,0.35%,
CCn1c(-c2nonc2N)nc2cncc(C(=O)N3CCNCC3)c21,-1.31%,2.81%,0.77%,4.04%,2.82%,1.05%,6.46%,8.59%,12.2%,7.71%,4.64%,3.76%,3.46%,5.88%,1.92%,3.67%,2.41%,10.8%,6%,5.47%

# From ChEMBL document CHEMBL1961873, “Compounds: GSK PKIS; Assays: Nanosyn kinase panel” (2012)
